# In the library only some 12% were active in any assay of this set; here they are far more common.
# L3MBTL1 block = inhibitors of human L3MBTL1; Q9Y468; AlphaScreen L3MBTL1–H3K9me1 peptide binding; Potency, µM (series often up to 57.1 µM), for the others: at the highest dose activity, negative = inhibition, actives largely listed as inhibitors; 0.66% of 230,000 active; also: % is scaled to controls: 0 for no effect and ±100 for the full control effect; nearly all actives have a fitted effect of over 60% in size
#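 First, the protein-peptide complex forms for 30 min at room temperature (L3MBTL1 50 nM, biotinylated H3K9me1 peptide 75 nM). Next, compounds are pin-transferred and incubated 30 min. Finally, AlphaScreen beads are added and read after 30 min.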
# JMJD2A Tudor = blocks the human JMJD2A Tudor domain | AID 504339 | O75164 | 4.4% of 390,000 active | Potency, µM (doses to about 114 µM), without a hit: at the highest dose activity change, negative = inhibition, usual class: inhibitors | AlphaScreen JMJD2A-Tudor / H3K4me3 peptide binding; also: % is scaled to controls: 0 for no effect and ±100 for the full control effect; nearly all actives have a fitted effect of over 50% in size
# Target sequence (O75164 whole entry, looked up, the tested form may be a part): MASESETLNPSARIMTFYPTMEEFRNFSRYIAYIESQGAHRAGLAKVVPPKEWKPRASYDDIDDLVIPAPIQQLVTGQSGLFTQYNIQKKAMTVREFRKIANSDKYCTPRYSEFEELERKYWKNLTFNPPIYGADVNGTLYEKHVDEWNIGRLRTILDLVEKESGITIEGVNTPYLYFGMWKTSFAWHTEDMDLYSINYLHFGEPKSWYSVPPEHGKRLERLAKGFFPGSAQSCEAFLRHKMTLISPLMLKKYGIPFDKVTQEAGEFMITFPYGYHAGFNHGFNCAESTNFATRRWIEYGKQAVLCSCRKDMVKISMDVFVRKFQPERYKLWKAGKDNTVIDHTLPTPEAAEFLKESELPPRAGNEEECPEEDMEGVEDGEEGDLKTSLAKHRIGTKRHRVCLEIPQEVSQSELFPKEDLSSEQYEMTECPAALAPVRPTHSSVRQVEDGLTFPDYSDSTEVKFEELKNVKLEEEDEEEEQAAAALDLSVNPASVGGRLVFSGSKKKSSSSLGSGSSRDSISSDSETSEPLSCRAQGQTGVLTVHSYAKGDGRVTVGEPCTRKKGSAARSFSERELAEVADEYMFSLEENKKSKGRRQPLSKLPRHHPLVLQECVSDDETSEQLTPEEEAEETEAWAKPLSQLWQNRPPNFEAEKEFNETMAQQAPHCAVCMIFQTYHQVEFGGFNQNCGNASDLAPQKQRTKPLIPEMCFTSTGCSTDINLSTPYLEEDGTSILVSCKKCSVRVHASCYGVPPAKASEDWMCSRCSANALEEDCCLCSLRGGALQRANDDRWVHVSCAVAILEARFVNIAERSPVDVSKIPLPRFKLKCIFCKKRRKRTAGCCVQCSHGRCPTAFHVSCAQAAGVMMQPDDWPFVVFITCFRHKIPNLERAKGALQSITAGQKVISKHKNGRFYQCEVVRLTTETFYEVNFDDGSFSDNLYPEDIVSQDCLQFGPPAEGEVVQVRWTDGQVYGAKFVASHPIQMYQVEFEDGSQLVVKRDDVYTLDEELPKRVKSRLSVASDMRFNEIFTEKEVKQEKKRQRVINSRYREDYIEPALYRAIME
# BAZ2B inh = inhibitors of human BAZ2B bromodomain | 4.4% of 360,000 active | AlphaScreen BAZ2B-H3K14Ac peptide displacement | Potency, µM (titrated, usually from 114 µM), inactives show top-dose activity change, negative = inhibition, hits mostly inhibitors | Q9UIF8; also: % is scaled to controls: 0 for no effect and ±100 for the full control effect; nearly all actives have a fitted effect of over 60% in size
#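 AlphaScreen luminescence quantifies BAZ2B engagement of H3K14Ac peptide; the protein and biotinylated peptide are both at 50 nM final, buffer PBS pH 7.4 with 0.01% Tween-20, all steps at room temperature.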
# HP1b binding inh = inhibitors of HP1-beta chromodomain binding to methylated histone tails; P83916; AlphaScreen HP1-beta / biotin-H3K9me3 peptide binding; Potency, µM (doses to about 114 µM), for inactives: at the highest dose activity change, negative = inhibition, actives largely listed as inhibitors; 0.56% of 390,000 active; also: nearly all actives have a fitted effect of over 70% in size
#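 HP1-beta protein (50 nM final) preincubated 30 min at room temperature with biotinylated H3(1-18)K9me3 peptide (50 nM) in PBS pH 7.4, 0.01% Tween-20, then compound added for 30 min. AlphaScreen streptavidin donor/nickel chelate acceptor beads (10 ug/mL final), 30 min dark, luminescence read.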
# G9a inh = G9a (human) methyltransferase inhibition; AID 504332; G9a H3K9 monomethylation, AlphaScreen, 2 h; Q96KQ7; Potency, µM (top dose mostly 102 µM), without a hit: top-dose activity, negative = inhibition, actives largely listed as inhibitors; 8.8% of 350,000 active; also: % is scaled to controls: 0 for no effect and ±100 for the full control effect; nearly all actives have a fitted effect of over 75% in size
#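 Signal arises when biotinylated H3K9 peptide, once monomethylated, bridges streptavidin donor and antibody-captured acceptor beads. Enzyme at 20 nM was preincubated 15 min with test compounds; peptide 500 nM and SAM 20 uM then reacted for 2 h.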
# Sfp inh = inhibitors of Bacillus subtilis Sfp phosphopantetheinyl transferase | Q9F4F7 | AID 1490 | 3.5% of 310,000 active | Potency, µM, without a hit: largest response in the series, negative = inhibition, hits mostly inhibitors | Biochemical Sfp PPTase activity, qHTS;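 also: the enzyme is Sfp with the accession as filed and its product quenches rhodamine fluorescence; 0% = enzyme reaction without inhibitor and -100% = no enzyme wells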
#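 Reaction rates are the 30-min fluorescence difference (ex 525, em 598 nm) in wells containing 15 nM Sfp, 5 uM rhodamine-CoA and 12.5 uM BHQ-2-YbbR at pH 7.6 with 10 mM MgCl2.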
# Active calls of the source: *; ? = inconclusive; · = no result shown; ! = repeats disagree; [ ] = remark or other dose. Calls follow the shape of the dose curve; as a rule, active = well fitted curve in the direction sought with a large enough effect; inconclusive = small, poorly fitted or top-dose-only effect, or another doubt; inactive = no such curve, though single readings can be large; an effect the other way counts as inactive or inconclusive. Potency is read from the fitted curve at half-maximal effect.
SMILES,L3MBTL1 block,JMJD2A Tudor,BAZ2B inh,HP1b binding inh,G9a inh,Sfp inh
COc1ccc(N(C(=O)/C=C\C(=O)Nc2ccc(Cl)cc2)C(C(=O)NCc2ccco2)c2ccc(C)cc2)cc1 (stereo not drawn),·,-34%,?,19%,11µM*,·
O=S(=O)(c1ccc2nc(Nc3ccccc3)ccc2c1)N1CCCCC1,·,28µM*,40µM*,24%,·,50µM*
COc1cc(C(=S)N2CCOCC2)ccc1OC(=O)Cc1ccc(F)cc1,2%,-15%,-8%,6%,?,2%
CCc1ccc(S(=O)(=O)c2nnn(-c3cccc(C)c3)c2N)cc1,·,0%,5%,34%,4%[59 µM],·
COc1ccc(N2CCN(CCCNC(=O)c3ccc4nc(Cc5ccccc5)oc4c3)CC2)cc1,·,32µM*,40µM*,-33%[57 µM],14µM*,·
COC(=O)CSc1nc(-c2ccccc2)cc(-c2ccco2)c1C#N,?,?,71µM*,9%,8%[0.501 µM],?
O=C1C=CC(=O)c2c(O)c(Cl)c(Cl)c(O)c21,·,·,·,·,·,11µM*
O=C(O)CCc1ccc(-c2ccc(F)cc2)n1CC1CCCO1 (stereo not drawn),0%,-24%,-6%,7%,?,7%
Cc1cccc2nc(CSc3nnc(N)s3)cn12,·,-9%,1%,14%,32µM*,2%
C#CCOCCOCCOCCNc1nc(N2CCN(C(=O)Cn3cc(CCO)nn3)CC2)nc(N2CCN(C(=O)Cn3cc(CC(C)O)nn3)CC2)n1 (stereo not drawn),·,-8%,·,44%,·,·
Cc1ccc2cccnc2c1NC(=S)NC(=O)c1ccccc1,-11%,-21%,-39%,-20%,?,18µM*
C=CCOc1ccc(/C(O)=C2/C(=O)C(=O)N(CCCN3CCOCC3)C2c2ccccc2)cc1 (stereo not drawn),·,?,·,-7%,·,·
Cc1ccc(S(=O)(=O)NC(=O)NC2CCCCCCC2)cc1,·,·,·,·,-6%[12.7 µM],11%
N[C@H]1CONC1=O,·,-20%,·,30%,?,·
COC(=O)c1ccc(NC(=O)CSc2n[nH]c(-c3ccncc3)n2)cc1,-12%,3%,0%,46%,35µM*,2%
COc1ccc(CN(C)Cc2cc(=O)oc3cc(C)c(C(C)C)cc23)cc1OC,·,-11%,-13%,56%,89µM*,?
CN(C)[C@H]1C(=O)C(C(=O)NCN2CCCC2)=C(O)[C@]2(O)C(=O)C3=C(O)c4c(O)cccc4[C@@](C)(O)[C@H]3C[C@@H]12,·,·,·,·,7.9µM*,3%
CO/N=C(\N)c1nonc1N,1%,-8%,3%,32%,15%,20%
O=C(c1ccc(Cn2cc(Cl)cn2)o1)N1CCN(Cc2ccc3c(c2)OCO3)CC1,-7%,-18%,?,4%,45µM*,-29%
O=C(CSc1ncccc1C(=O)Oc1ccccc1Cl)Nc1ccccc1Cl,·,-5%,22%,23%,-5%[59 µM],·
COc1ccc(C(=O)Cn2c(Cl)nc3c2c(=O)n(C)c(=O)n3C)cc1,1%,-14%,2%,-2%,23%[12.7 µM],13µM*
Cc1ccccc1CSc1nnc(-c2ccccn2)n1C,-5%,-5%,79µM*,32%,-4%,3%
O=C(CSc1oc(-c2ccccc2)nc1S(=O)(=O)c1ccc(Cl)cc1)c1ccccc1,·,?,-6%,3%,11µM*,·
CCOC(=O)CN1C(=O)N[C@@H](c2ccc(Br)cc2)C(C(=O)OC)=C1C,·,-13%,3%,32%,12%[59 µM],29%
COC(=O)NNC(=O)c1ccccc1OC,7%,-1%[11.4 µM],-2%,70%,12%[59 µM],-16%
SMILES,L3MBTL1 block,JMJD2A Tudor,BAZ2B inh,HP1b binding inh,G9a inh,Sfp inh
Cc1ccc(-c2c(C)cc3oc(=O)cc(-c4ccccc4)c3c2C)cc1,-5%,-16%,·,22%,36%,-15%
COC(=O)N/N=C(\C)c1ccco1,-12%,2%[11.4 µM],-35%,21%,-4%,18%
COc1cccc(OCCOc2ccc(/C=C3\C(=N)N4N=C(S(C)(=O)=O)SC4=NC3=O)cc2OC)c1,·,56µM*,79µM*,-3%,40µM*,-7%
CCn1nnc2cc(C(=O)Nc3cccc(Cl)c3C)ccc21,·,20%,-1%,21%,-11%[59 µM],·
O=C(NNC(=S)Nc1ccccc1)c1ccc2ncccc2c1,13%,-21%,10%,10%,28µM*,-11%
CC(=O)C1=C(O)C(=O)N(c2ccc(S(N)(=O)=O)cc2)C1c1cccc([N+](=O)[O-])c1 (stereo not drawn),-7%,-16%[11.4 µM],-26%,20%,50µM*,-4%
CC(C)=C1Cc2ccccc2C1=O,10%,-8%,-3%,49%,5%,14%
O=C(O)c1sc2cc(C(F)(F)F)cnc2c1-c1ccccc1,1%,-30%,-7%,64%,13%[0.0925 µM],-21%
Cc1nc(-c2ccc(Cl)cc2)sc1C1(C)CC(c2cccnc2)=NO1 (stereo not drawn),·,-27%,1%,28%,-48%[59 µM],56µM*
O=C(Nc1ccccc1)OC[C@H](CN1CCCCC1)OC(=O)Nc1ccccc1,·,·,·,·,26%[21.5 µM],14%
COc1cc(CNn2c(C)n[nH]c2=S)cc(Br)c1OCc1ccc(F)cc1,-11%,-31%,?,3%,22µM*,-10%
COc1ccc(N2CC(NC(=O)c3ccc4c(c3)OCO4)CC2=O)cc1 (stereo not drawn),·,-15%,-3%,24%,-23%[59 µM],·
COc1ccc(C(=O)OC2=C(C(=O)c3ccccc3)N(C)S(=O)(=O)c3ccccc32)cc1OC,·,-30%,?,-5%,20µM*,·
CC(Nc1nc(Nc2ccc(F)cc2)nc(SCC(N)=O)n1)c1ccccc1 (stereo not drawn),-4%[2.29 µM],-34%,-30%,-6%,21%[0.501 µM],3%
CCc1cccc(C)c1NC(=O)CSc1nc2ccc(N3C(=O)c4ccccc4C3=O)cc2s1,0%,-6%,3%,40%,·,-3%
CCOCC(=O)Nc1nnc(C)s1,-4%,-2%,11%,18%,45µM*,-1%
Cn1nc(C(=O)Nc2nc3ccccc3[nH]2)ccc1=O,8%,-35%,?,19%,32µM*,-13%
